# Source: PubChem BioAssay (several laboratories)
# MITF TRPM1 inh = reduces MITF-dependent TRPM1 promoter luciferase signal. SK-MEL-5 TRPM1 promoter luciferase, 24 h. 0.83% of 330,000 active. inhibition, % at 12.5 µM;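 active = mean inhibition across replicates of 60% or more, whatever share of single replicates reaches that level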
# HIF-2a block = blocks HIF-2a reporter activity | 786-0 RCC cells HIF-2a reporter, luciferase luminescence, overnight | inhibition, % at 18.8 µM | 0.72% of 360,000 active | AID 624352;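 active = inhibition of the luminescence signal of 40% or more relative to plate controls, in a single-dose primary screen at 18.75 µM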
# CF NFkB inh = blocks PAF-induced NF-kB reporter in cystic fibrosis cells. KKLEB NF-kB-GFP reporter, GFP fluorescence overnight. inhibition, % at 5 µM. 0.86% of 360,000 active. AID 588850;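 active = at least 50% inhibition at 5 µM, scaled per plate between neutral and stimulator controls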;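 also: PAF is a Pseudomonas aeruginosa culture filtrate used as stimulus; plate controls were PAF-stimulated DMSO wells for no effect and unstimulated DMSO wells for full effect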
# KKLEB tox = CF airway cell cytotoxicity counter-screen | 0.36% of 360,000 active | activity change (cytotoxicity), % at 5 µM | AID 602141 | KKLEB CF airway cells viability, ATPlite luminescence, overnight; stronger effect = lower value; cells stimulated with P. aeruginosa culture filtrate;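 active = corrected activity change at or below -50% at 5 µM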
# Peg3 promoter = inhibitors of Peg3 promoter | HeLa PEG-Prom luciferase reporter, luminescence, overnight | inhibition, % at 20 µM | 1.7% of 360,000 active | AID 588405;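 active = inhibition of at least 50% at 20 µM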
# LMP1 NFkB inh = Epstein-Barr LMP1 NF-kappaB reporter inhibition; LMP1-induced NF-kappaB luciferase reporter cells, luminescence; inhibition, % at 12.5 µM; 0.69% of 350,000 active; in the data active = inhibition above about 41%;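 also: 0% = neutral control wells and 100% = reference inhibitor control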
# * = called active by the depositor; ? = inconclusive; . = not tested or not shown. An excerpt weighted towards active compounds, which were near 3% of everything screened.
SMILES,MITF TRPM1 inh,HIF-2a block,CF NFkB inh,KKLEB tox,Peg3 promoter,LMP1 NFkB inh
O=CNc1cc(-c2ccc(C(=O)NC3CC3)cc2)cn2c(-c3ccccc3)cnc12,.,-52,23,-17,61*,.
Oc1ccc(CNc2ccccc2F)c2cccnc12,65*,-12,-5,3,40,8
Cc1ccc(C)c(OCCC(=O)OCC(=O)N2CCN(S(=O)(=O)c3ccc(Cl)cc3)CC2)c1,-7,18,37,0,8,8
CCOc1ccc(OCCC(=O)N(CCC2=CCCCC2)c2c(N)n(Cc3ccccc3)c(=O)[nH]c2=O)cc1,8,18,0,2,29,1
CC1CC2C3CCC4=CC(=O)C=CC4(C)C3(F)C(O)CC2(C)C1(O)C(=O)CO (stereo not drawn),5,25,77*,49,5,14
Oc1ccc(C[C@H]2CNC(=S)N2CC2CCCN2C[C@H](Cc2ccccc2)N2C[C@H](Cc3ccc(O)cc3)N(CC3CCCCC3)C2=S)cc1 (stereo partly drawn),.,-10,36,-2,97*,.
C[C@H]1[C@H](C)CC[C@]2(C(=O)O)CC[C@]3(C)C(=CC[C@@H]4[C@@]5(C)C[C@@H](O)[C@H](O)C(C)(C)[C@@H]5CC[C@]43C)[C@H]12,7,35,12,-12,23,-6
O=C(CCS(=O)(=O)c1ccccc1)Nc1nc2c(s1)COc1ccccc1-2,1,-43,8,4,92*,0
Cc1ccc(NC(=O)C2CCN(S(=O)(=O)c3ccc4c(c3)NC(=O)C(C)S4)CC2)cc1Cl (stereo not drawn),19,10,46,-8,22,40*
COc1cc(OC)nc(Nc2nc(C(N)CCc3ccccc3)cs2)n1 (stereo not drawn),.,16,11,-17,16,.
CC(=O)Nc1ccc(S(=O)(=O)N(C)CC(=O)OC(C)C(=O)NC2(C#N)CCCCC2)cc1 (stereo not drawn),.,-2,24,-24,-10,-14
CCCCN(CC)Cc1ccc(CNC(=S)Nc2c(C)cc(C)cc2C)o1,0,12,-8,0,6,5
O=C(NCC1CC1)c1ccc(-c2cn[nH]c2)c2ccoc12,.,-75,32,-46,-46,.
COc1ccccc1NC(=O)CN1CCC(n2nnc3cc(F)ccc32)CC1,-16,22,4,1,2,7
O=C(N/N=C(\CC(=O)c1cccs1)C(F)(F)F)c1cccnc1,5,4,-9,-2,-1,-1
Cc1nc2ccccc2c(N)c1C(=O)/C=C/c1ccccc1,3,-10,-14,-12,72*,24
COc1ccc(CC(N)c2csc(NC(=O)Nc3ccccc3-c3ccccc3)n2)cc1 (stereo not drawn),.,9,15,-15,92*,.
Cc1ccc(Cc2c(-c3ccccc3)nc3cc(C)c(Br)c(C)n23)cc1,.,-57,-2,1,-50,.
COc1cccc(C(=O)Oc2c(CN3CCOCC3)cc(Cl)c3cccnc23)c1,67*,14,10,5,33,7
Cc1ccc(CN2C(=O)CCC2(C)c2nnnn2-c2ccc3c(c2)OCCO3)cc1 (stereo not drawn),.,15,.,.,.,.
CC(C)c1ccc(NC(=O)C(c2ccc3c(c2)OCO3)N2CCCCC2)cc1 (stereo not drawn),.,-48,5,1,5,-2
O=C(Cc1csc(Nc2nc(=S)[nH]c3ccccc23)n1)N1CCN(c2cccc(Cl)c2)CC1,78*,-2,50,-37,82*,10
CC(C)Cc1ccc(-c2cc3nc(NCCCn4ccnc4)ccn3n2)cc1,.,-218,34,-47,-106,.
Fc1ccc2cnc(-c3ccccc3)c(-c3ccc(C(F)(F)F)cc3)c2c1,3,-22,-4,-4,-18,-1
COc1cc(SC)ccc1C(=O)Nc1ccc(C)cc1,-16,-230,3,-31,-250,-69
SMILES,MITF TRPM1 inh,HIF-2a block,CF NFkB inh,KKLEB tox,Peg3 promoter,LMP1 NFkB inh
C[C@H]1CN([C@@H](C)CO)C(=O)CCCn2nncc2CO[C@H]1CN(C)C(=O)Cc1ccccc1,.,-1,6,8,-4,2
CCOC(=O)c1c(-n2cccc2)sc2c1CCCC2=O,-3,23,0,5,51*,?
Cc1ccc(C(=O)c2sc(Nc3ccccc3)c(C#N)c2N)cc1,12,1,22,-22,39,-6
C#CCOCCOCCOCCNc1nc(N2CCN(C(=O)CCCCCCCCCCNC(=O)[C@H](CCCCN)n3cc(C[C@@H](C)CC)nn3)CC2)nc(N2CCN(C(=O)CCCCCCCCCCNC(=O)[C@H](CCCCN)n3cc(C[C@@H](C)CC)nn3)CC2)n1,41,24,9,-28,105*,16
CCOc1ccc(OCC(=O)N(CCC2=CCCCC2)c2c(N)n(Cc3ccccc3)c(=O)[nH]c2=O)cc1,77*,4,72*,-62*,83*,-5
Cc1ccc(C(=O)OCC(=O)NC2CCCC(C)C2C)s1 (stereo not drawn),.,-9,6,-9,4,0
Cc1ccc(-c2csc(=Nc3cccnc3)n2CCCn2ccnc2)cc1C,3,11,75*,-6,28,47*
c1ccc(-c2ncc3c(ccc4ccccc43)n2)cc1,0,-35,-15,-54*,-81,19
COc1cccc(-c2cnc(C(O)c3ccc(OC)c(F)c3)[nH]2)c1 (stereo not drawn),.,3,6,-2,11,.
CCCOc1ccc2c(c1)C(=NN=C(N)N)c1cc(OCCC)ccc1-2,-11,-12,-2,-13,90*,-13
Clc1ccc(-n2nnnc2Sc2ncnc3sccc23)cc1,66*,93*,83*,-10,108*,51*
COc1cc(N=Nc2ccc(Br)cc2)cc(C=O)c1O,.,-72,85*,-46,49,8
CC(=O)c1ccc(N2CCN(c3ccc(S(=O)(=O)NCCCN(C)C)cc3[N+](=O)[O-])CC2)cc1,4,-6,8,-4,79*,-14
CC[C@]12c3[nH]c4ccc(Cl)cc4c3CCN1C(=O)[C@@H](CC(=O)NCc1cccc(C(F)(F)F)c1)C[C@@H]2C(=O)N1CCN(C(=O)C2CC2)CC1,8,-3,-14,0,52*,-6
Cc1cc(C)n(-c2nc(SCCN(C)C)c3c4c(sc3n2)CCCC4)n1,10,-271,12,-31,83*,-5
COc1ccc(OC)c(C(=O)CSc2nnc(C3CC3)n2C2CC2)c1,.,10,-6,3,6,2
Cc1ccccc1S(=O)(=O)NC(=O)C1(C)CCN1C(=O)Cc1cc(F)ccc1F (stereo not drawn),.,2,9,1,2,.
COc1ccc2c(CC(=O)Nc3nc(C)cs3)coc2c1,-8,-62,6,-13,-73,3
COC(=O)[C@@]1(Cc2ccc(F)cc2)[C@H]2c3cc(C(=O)N(C)C)n(CCF)c3C[C@H]2CN1C(=O)c1ccccc1,.,19,.,.,.,.
Oc1ccc(CN2CCc3ccccc3C2)c2cccnc12,71*,-13,17,-14,94*,82*
COc1ccc2nc(C)cc(SCC(=O)N/N=C/c3ccc(O)c(O)c3)c2c1,-1,-40,-1,6,11,4
Cc1ccc(/C(N)=N/OC(=O)c2ccc(C)cc2Cl)cc1,14,-65,-7,-64*,-84,10
Cc1cc(/C=C2\C(=N)N3C(SCc4ccccc4)=NSC3=NC2=O)c(C)n1Cc1ccccc1,-10,-16,30,-53*,10,1
